Source: the supplement of paper PMC10849652
Targets with a hit are over-represented here; the source holds about 8,800 in all. About 0.5% of all pairs of compound and target were hits. Values without a mark were called inactive.

Experiments:
Assay in all cases: log2 fold change, soluble protein after heating vs DMSO (PISA); higher = thermal stabilisation; K562 lysate, 10 uM; active = over 0.2 and 3.5 SD of the protein, either way, in both replicates (recomputed)
alvocidib = compound: CN1CC[C@H](c2c(O)cc(O)c3c(=O)cc(-c4ccccc4Cl)oc23)[C@H](O)C1 [alvocidib]
Summary of the method: (§1)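 To prepare the extract, K562 pellets were dounce-homogenised in PBS pH 7.4 with 1 mM MgCl2, giving crude material at 1 mg/mL protein. This was treated with 10 μM compound for 30 min, then heated in aliquots for 3 min over 48°C-58°C before pooling and addition of NP-40 to 0.5% at 4°C. Centrifugation at 21,000xg for 90 min left soluble protein in the supernatant, which TMTpro 16plex LC-MS/MS quantified with equalised channel sums. Results are log-two fold changes in thermal stability compared with solvent controls, from duplicates.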

[1] = compound: CNC(=O)C1=CC=CC=C1NC2=NC(=NC=C2Cl)NC3=C(C=C(C=C3)N4CCOCC4)OC
Summary of the method: as §1

defactinib = compound: CNC(=O)c1ccc(Nc2ncc(C(F)(F)F)c(NCc3nccnc3N(C)S(C)(=O)=O)n2)cc1 [defactinib]
Summary of the method: as §1

[2] = compound: CNc1nc(-c2ccc3c(N)n[nH]c3c2)cc(N2C[C@@H](C(=O)NC3CCCCC3)CC[C@H]2C)n1
Summary of the method: as §1

encorafenib = compound: COC(=O)N[C@@H](C)CNc1nccc(-c2cn(C(C)C)nc2-c2cc(Cl)cc(NS(C)(=O)=O)c2F)n1 [encorafenib]
Summary of the method: as §1

[3] = compound: COC(=O)[C@H](CCSC)NC(=O)C1=C(C=C(C=C1)NC[C@H](CS)N)C2=CC=CC=C2
Summary of the method: as §1

crizotinib = compound: C[C@@H](Oc1cc(-c2cnn(C3CCNCC3)c2)cnc1N)c1c(Cl)ccc(F)c1Cl [crizotinib]
Summary of the method: as §1

[4] = compound: C[C@H](C1=CC=C(C=C1)C(=O)NC2=C3C=CNC3=NC=C2)N
Summary of the method: as §1

duvelisib = compound: C[C@H](Nc1ncnc2nc[nH]c12)c1cc2cccc(Cl)c2c(=O)n1-c1ccccc1 [duvelisib]
Summary of the method: as §1

gandotinib = compound: Cc1cc(Nc2cc(CN3CCOCC3)c3nc(C)c(Cc4ccc(Cl)cc4F)n3n2)n[nH]1 [gandotinib]
Summary of the method: as §1

tozasertib = compound: Cc1cc(Nc2cc(N3CCN(C)CC3)nc(Sc3ccc(NC(=O)C4CC4)cc3)n2)n[nH]1 [tozasertib]
Summary of the method: as §1

doramapimod = compound: Cc1ccc(-n2nc(C(C)(C)C)cc2NC(=O)Nc2ccc(OCCN3CCOCC3)c3ccccc23)cc1 [doramapimod]
Summary of the method: as §1

[5] = compound: Cc1cccc(CC(=O)N2CCc3c2ccc(-c2cn(C)c4ncnc(N)c24)c3F)n1
Summary of the method: as §1

alisertib = compound: COc1cc(Nc2ncc3c(n2)-c2ccc(Cl)cc2C(c2c(F)cccc2OC)=NC3)ccc1C(=O)O [alisertib]
Summary of the method: as §1

gefitinib = compound: COc1cc2ncnc(Nc3ccc(F)c(Cl)c3)c2cc1OCCCN1CCOCC1 [gefitinib]
Summary of the method: as §1

[6] = compound: COc1cc2nc(-c3cc(F)ccc3O)nc(N[C@@H]3CNC[C@H]3C(C)(C)O)c2cc1OC
Summary of the method: as §1

lapatinib = compound: CS(=O)(=O)CCNCc1ccc(-c2ccc3ncnc(Nc4ccc(OCc5cccc(F)c5)c(Cl)c4)c3c2)o1 [lapatinib]
Summary of the method: as §1

pictilisib = compound: CS(=O)(=O)N1CCN(Cc2cc3nc(-c4cccc5[nH]ncc45)nc(N4CCOCC4)c3s2)CC1 [pictilisib]
Summary of the method: as §1

bafetinib = compound: Cc1ccc(NC(=O)c2ccc(CN3CC[C@H](N(C)C)C3)c(C(F)(F)F)c2)cc1Nc1nccc(-c2cncnc2)n1 [bafetinib]
Summary of the method: as §1

Tubastatin A = compound: CN1CCc2c(c3ccccc3n2Cc2ccc(C(=O)NO)cc2)C1 [Tubastatin A]
Summary of the method: as §1

Sequence of UniProt Q9BVG8 (Q9BVG8 whole entry, looked up): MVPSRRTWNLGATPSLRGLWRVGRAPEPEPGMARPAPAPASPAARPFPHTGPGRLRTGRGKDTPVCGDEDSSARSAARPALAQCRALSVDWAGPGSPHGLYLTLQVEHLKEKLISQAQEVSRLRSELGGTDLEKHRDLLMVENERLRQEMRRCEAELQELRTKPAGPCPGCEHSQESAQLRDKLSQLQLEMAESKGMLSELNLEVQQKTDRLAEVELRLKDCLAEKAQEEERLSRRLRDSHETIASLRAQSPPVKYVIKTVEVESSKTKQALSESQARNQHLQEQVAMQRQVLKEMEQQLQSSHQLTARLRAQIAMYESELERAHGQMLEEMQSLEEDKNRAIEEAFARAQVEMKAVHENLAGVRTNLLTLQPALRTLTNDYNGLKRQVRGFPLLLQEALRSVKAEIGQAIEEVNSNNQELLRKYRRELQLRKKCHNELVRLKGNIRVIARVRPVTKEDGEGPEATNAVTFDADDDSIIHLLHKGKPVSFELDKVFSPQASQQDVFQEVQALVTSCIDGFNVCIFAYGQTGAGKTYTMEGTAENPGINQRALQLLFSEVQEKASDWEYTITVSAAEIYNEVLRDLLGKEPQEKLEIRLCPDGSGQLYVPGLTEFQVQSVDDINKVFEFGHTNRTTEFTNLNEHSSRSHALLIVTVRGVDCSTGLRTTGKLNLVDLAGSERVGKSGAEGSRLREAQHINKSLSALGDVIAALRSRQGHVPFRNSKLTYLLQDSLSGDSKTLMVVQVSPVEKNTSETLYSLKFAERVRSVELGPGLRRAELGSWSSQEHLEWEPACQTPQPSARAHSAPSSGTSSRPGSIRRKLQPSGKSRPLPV
Sequence of UniProt O00522 (O00522 whole entry, looked up): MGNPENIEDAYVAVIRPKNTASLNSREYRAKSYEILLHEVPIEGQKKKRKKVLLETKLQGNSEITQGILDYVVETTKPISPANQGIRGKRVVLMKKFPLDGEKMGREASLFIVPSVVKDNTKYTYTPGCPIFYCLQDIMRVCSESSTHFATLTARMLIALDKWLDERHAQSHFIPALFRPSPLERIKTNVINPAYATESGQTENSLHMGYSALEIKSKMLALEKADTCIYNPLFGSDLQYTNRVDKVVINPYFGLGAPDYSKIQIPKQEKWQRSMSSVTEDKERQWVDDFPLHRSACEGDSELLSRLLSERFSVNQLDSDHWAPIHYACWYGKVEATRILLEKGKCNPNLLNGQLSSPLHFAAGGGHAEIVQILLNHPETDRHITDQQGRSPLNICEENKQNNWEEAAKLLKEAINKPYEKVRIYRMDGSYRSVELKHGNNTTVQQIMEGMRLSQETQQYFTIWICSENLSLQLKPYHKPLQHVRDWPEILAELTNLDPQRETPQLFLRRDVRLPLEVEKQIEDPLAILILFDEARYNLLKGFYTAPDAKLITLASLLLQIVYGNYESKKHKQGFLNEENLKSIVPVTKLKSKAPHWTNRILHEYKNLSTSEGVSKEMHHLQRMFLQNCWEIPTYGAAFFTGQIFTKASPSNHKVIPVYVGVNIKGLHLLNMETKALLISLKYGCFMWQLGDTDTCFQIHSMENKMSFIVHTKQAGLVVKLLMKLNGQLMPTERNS
Sequence of UniProt Q16553 (Q16553 whole entry, looked up): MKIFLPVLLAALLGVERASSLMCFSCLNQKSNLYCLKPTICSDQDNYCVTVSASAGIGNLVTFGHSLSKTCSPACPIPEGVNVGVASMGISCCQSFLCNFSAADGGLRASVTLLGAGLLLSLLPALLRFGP
Sequence of UniProt Q6ZRR7 (Q6ZRR7 whole entry, looked up): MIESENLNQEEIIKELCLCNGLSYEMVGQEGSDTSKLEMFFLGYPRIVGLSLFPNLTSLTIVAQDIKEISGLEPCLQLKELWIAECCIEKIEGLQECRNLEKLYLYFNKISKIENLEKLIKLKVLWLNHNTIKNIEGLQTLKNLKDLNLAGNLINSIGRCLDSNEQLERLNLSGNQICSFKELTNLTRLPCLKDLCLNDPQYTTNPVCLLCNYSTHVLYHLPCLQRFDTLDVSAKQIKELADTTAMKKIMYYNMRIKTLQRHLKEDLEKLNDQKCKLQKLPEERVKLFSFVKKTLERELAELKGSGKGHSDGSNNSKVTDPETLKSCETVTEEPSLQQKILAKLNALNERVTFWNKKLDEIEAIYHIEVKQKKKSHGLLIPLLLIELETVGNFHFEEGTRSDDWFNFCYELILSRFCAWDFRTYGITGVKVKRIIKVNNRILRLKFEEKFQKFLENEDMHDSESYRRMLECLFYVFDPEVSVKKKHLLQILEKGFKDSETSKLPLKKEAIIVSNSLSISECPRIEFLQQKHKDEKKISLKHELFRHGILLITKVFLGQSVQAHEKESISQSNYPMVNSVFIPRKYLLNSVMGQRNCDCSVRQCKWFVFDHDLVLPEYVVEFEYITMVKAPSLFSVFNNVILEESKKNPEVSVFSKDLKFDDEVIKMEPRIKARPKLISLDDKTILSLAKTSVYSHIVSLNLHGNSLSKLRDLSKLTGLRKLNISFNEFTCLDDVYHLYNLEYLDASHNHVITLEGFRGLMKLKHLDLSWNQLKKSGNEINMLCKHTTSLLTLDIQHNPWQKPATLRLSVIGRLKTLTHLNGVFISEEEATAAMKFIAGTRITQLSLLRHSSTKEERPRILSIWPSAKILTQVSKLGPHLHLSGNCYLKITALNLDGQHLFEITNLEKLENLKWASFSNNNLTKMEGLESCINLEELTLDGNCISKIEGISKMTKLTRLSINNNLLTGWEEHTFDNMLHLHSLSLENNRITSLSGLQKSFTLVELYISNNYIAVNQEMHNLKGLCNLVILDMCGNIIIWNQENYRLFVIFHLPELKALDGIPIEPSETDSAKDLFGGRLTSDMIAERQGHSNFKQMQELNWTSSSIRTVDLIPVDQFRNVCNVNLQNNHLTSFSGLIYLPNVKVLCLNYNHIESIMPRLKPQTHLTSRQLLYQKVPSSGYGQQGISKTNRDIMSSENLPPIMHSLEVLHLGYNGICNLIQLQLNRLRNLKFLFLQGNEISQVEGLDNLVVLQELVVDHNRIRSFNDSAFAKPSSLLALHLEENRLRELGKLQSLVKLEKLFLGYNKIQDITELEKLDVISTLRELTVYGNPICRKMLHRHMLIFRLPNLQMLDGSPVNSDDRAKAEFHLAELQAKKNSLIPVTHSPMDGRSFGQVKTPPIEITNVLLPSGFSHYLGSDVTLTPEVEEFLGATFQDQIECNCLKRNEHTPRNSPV
Sequence of UniProt Q9UBG0 (Q9UBG0 whole entry, looked up): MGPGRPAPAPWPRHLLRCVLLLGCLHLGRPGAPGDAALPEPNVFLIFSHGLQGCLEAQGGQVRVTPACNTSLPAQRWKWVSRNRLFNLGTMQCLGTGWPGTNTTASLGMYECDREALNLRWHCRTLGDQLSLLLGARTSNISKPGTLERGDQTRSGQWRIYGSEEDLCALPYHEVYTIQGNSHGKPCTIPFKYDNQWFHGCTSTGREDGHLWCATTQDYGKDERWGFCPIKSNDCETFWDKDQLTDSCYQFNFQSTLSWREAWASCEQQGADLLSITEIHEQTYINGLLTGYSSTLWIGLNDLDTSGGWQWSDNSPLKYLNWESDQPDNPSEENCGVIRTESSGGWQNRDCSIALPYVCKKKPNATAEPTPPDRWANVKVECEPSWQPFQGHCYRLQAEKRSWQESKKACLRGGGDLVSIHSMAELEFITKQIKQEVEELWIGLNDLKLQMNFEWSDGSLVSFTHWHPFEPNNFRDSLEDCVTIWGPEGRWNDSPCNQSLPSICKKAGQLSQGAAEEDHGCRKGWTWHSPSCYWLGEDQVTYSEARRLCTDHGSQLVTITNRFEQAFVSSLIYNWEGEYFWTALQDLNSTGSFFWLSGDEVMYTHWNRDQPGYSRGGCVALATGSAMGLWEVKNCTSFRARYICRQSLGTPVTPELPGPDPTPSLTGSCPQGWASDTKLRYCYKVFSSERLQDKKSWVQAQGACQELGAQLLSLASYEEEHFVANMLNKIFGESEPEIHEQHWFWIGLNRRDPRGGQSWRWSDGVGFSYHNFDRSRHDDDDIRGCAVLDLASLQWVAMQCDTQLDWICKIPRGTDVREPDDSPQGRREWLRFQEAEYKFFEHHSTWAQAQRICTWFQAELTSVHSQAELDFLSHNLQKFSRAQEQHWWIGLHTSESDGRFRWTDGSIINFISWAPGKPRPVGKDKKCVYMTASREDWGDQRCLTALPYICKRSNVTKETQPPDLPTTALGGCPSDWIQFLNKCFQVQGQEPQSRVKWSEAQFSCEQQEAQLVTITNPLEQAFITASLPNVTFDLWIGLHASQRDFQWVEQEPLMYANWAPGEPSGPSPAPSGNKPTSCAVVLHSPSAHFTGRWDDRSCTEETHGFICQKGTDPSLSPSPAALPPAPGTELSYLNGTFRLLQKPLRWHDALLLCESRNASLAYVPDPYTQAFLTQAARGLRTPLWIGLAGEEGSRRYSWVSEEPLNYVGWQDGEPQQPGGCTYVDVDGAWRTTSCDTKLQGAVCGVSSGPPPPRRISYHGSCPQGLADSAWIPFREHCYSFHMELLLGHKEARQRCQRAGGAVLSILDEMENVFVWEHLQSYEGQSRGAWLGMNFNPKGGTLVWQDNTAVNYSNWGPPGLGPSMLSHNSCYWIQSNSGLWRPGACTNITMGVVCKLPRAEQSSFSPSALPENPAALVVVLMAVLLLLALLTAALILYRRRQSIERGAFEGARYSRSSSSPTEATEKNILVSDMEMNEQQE
Sequence of UniProt Q8N5J2 (Q8N5J2 whole entry, looked up): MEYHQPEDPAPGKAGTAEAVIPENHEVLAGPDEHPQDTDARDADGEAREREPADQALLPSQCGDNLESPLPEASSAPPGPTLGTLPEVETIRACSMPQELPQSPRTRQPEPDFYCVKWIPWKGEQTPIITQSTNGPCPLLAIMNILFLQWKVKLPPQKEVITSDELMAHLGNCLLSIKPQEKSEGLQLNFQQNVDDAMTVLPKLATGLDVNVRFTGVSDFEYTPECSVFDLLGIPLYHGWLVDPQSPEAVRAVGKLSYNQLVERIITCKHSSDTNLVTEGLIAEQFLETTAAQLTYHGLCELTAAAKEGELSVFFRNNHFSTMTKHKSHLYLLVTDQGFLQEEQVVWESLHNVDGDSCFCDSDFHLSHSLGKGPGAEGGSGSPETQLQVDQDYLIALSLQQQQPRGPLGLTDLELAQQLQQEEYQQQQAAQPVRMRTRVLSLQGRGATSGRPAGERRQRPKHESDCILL

Target	log2 fold change (alvocidib)	log2 fold change [1]	log2 fold change (defactinib)	log2 fold change [2]	log2 fold change (encorafenib)	log2 fold change [3]	log2 fold change (crizotinib)	log2 fold change [4]	log2 fold change (duvelisib)	log2 fold change (gandotinib)	log2 fold change (tozasertib)	log2 fold change (doramapimod)	log2 fold change [5]	log2 fold change (alisertib)	log2 fold change (gefitinib)	log2 fold change [6]	log2 fold change (lapatinib)	log2 fold change (pictilisib)	log2 fold change (bafetinib)	log2 fold change (Tubastatin A)
LSM11 (UniProt P83369)	0.134	-0.15	-0.119	0.009	0.082	0.041	0.025	-0.123	0.009	0.039	0.011	0.123	-0.394	–	–	–	–	–	–	–
MAP3K6 (UniProt O95382)	–	–	-0.096	–	0.167	-0.031	–	–	–	–	-0.061	–	–	0.026	-0.022	–	–	–	–	–
KIF21A (UniProt H0YI78)	–	0.056	–	-0.01	–	–	–	–	-0.013	–	–	–	–	-0.003	-0.1	0.029	-0.11	0.052	0.187	–
LRP1 (UniProt Q07954)	–	–	-0.108	–	-0.091	0.043	-0.488	–	–	–	0.239	0.022	–	–	–	0.034	-0.047	–	–	–
KIF18B (UniProt Q86Y91)	–	–	–	-0.067	-0.159	-0.04	-0.008	–	0.068	–	-0.161	0.077	–	–	–	0.046	-0.024	–	–	–
MCUB (UniProt Q9NWR8)	0.019	-0.032	–	-0.074	–	–	-0.17	0.187	-0.018	-0.347	–	0.05	-0.016	0.121	-0.046	-0.062	0.044	0.088	-0.045	0.105
MINDY1 isoform 3 (UniProt Q8N5J2)	–	-0.031	0.021	-0.054	0.03	-0.053	-0.045	–	0.051	–	-0.036	0.051	–	0.001	0.134	0.103	-0.002	0	-0.11	0.093
MME (UniProt P08473)	-0.01	0.048	–	0.142	–	–	0.037	0.037	0.066	-0.002	–	0.002	0.048	-0.079	0.066	-0.018	0.025	-0.024	0.058	0.081
KRAS isoform 2 (UniProt P01116)	–	-0.037	–	0.046	-0.109	-0.062	-0.016	–	-0.022	–	-0.043	-0.062	–	–	–	0.019	-0.023	–	–	0.076
LRPPRC (UniProt H7C3W8)	–	–	-0.063	–	–	–	–	–	–	–	–	–	–	–	–	–	–	–	–	–
MEGF8 (UniProt Q7Z7M0)	0.03	0.058	–	-0.051	-0.01	0.131	0.113	-0.077	-0.167	-0.101	0.02	-0.028	-0.011	–	–	–	–	-0.015	0.068	0.156
MAP4 isoform 5 (UniProt P27816)	–	0.087	-0.086	0.138	-0.051	-0.025	-0.034	–	0.159	–	0.008	-0.061	–	0.047	0.039	-0.028	-0.089	-0.008	0.081	0.077
KMT2B (UniProt Q9UMN6)	–	-0.083	–	0.246	0.127	-0.008	0.073	–	-0.034	–	0.073	-0.033	–	–	–	–	–	–	–	–
KLC1 isoform 10 (UniProt Q07866)	–	0.147	–	–	0.06	-0.109	–	–	–	–	0.016	–	–	–	–	–	–	-0.167	0.032	–
KRIT1 (UniProt O00522)	–	0.089	0.045	0.102	0.118	0.123	-0.07	–	-0.001	–	-0.043	0.016	–	0.038	0.029	-0.055	-0.115	-0.058	-0.041	-0.034
MAPK3 (UniProt H0YEX6)	–	–	–	–	–	–	–	–	–	–	–	–	–	-0.128	-0.016	–	–	–	–	–
LRRIQ1 (UniProt Q96JM4)	–	–	-0.031	–	–	–	-0.278	–	–	–	–	-0.073	–	–	–	-0.037	0.04	–	–	-0.096
LRRC7 (UniProt Q96NW7)	0.069	–	0.251	0.058	-0.103	0.026	0.065	-0.025	0.083	-0.07	-0.018	0.001	0.093	–	–	-0.016	-0.048	0.041	0.112	0.079
LY6E (UniProt Q16553)	-0.726	–	-0.024	–	0.03	-0.005	–	-1.51 (active)	–	0.412	0.079	–	0.588	0.029	-0.013	0.016	-0.026	0.071	-0.2	–
MRC2 (UniProt Q9UBG0)	0.04	-0.062	–	0.05	0.031	-0.301	-0.3	-0.192	-0.49	0.075	0.063	0.035	-0.184	-0.075	0.046	–	–	–	–	–
LEPROT (UniProt O15243)	0.006	0	–	–	-0.003	0.01	-0.069	-0.019	–	0.054	-0.116	0	0.056	–	–	0.022	-0.058	0	-0.067	0.01
MAP3K4 isoform 2 (UniProt Q9Y6R4)	–	–	–	–	–	–	0.044	–	–	–	–	-0.007	–	–	–	–	–	–	–	–
KIFC3 isoform 6 (UniProt Q9BVG8)	-0.786 (active)	0.003	-0.255	0.308	-0.053	0.04	-0.21	-1.85 (active)	0.089	0.111	-0.111	-0.034	0.296	–	–	–	–	-0.127	-0.221	–
LGALS3BP (UniProt Q08380)	-0.187	-0.234	-0.133	-0.571 (active)	0.023	0.082	0.204	0.035	-0.149	0.197	0.115	-0.087	0.53	-0.074	0.019	0.092	-0.239	–	–	–
MEX3A (UniProt A1L020)	–	–	-0.068	0.037	–	–	–	–	0.196	–	–	–	–	-0.097	0.207	–	–	–	–	0.037
LRRC9 (UniProt Q6ZRR7)	0.911	–	-0.056	–	-0.022	0.003	-0.065	0.032	–	-0.488	0.053	0.074	0.694 (active)	–	–	–	–	–	–	–
